Results: PubChem BioAssay (NCATS)
Records with an inconclusive call do not appear. Active and inactive are the calls of the source. Unless noted, calls follow the shape of the dose curve; as a rule, active = well fitted curve in the direction sought with a large enough effect; inconclusive = small, poorly fitted or top-dose-only effect, or another doubt; inactive = no such curve, though single readings can be large; an effect the other way counts as inactive or inconclusive.

Tests used:
[1] = qHTS assay for environmental chemicals that activate the Aryl hydrocarbon Receptor (AhR) signaling pathway (AID 651777); details: 1A2-DRE human hepatoma cells, luciferase, 24 h; activation: hits give high values; also: % of control where 0% means no effect; nearly all actives have a fitted effect of over 15% in size
Procedure, shortened: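 Human hepatoma 1A2-DRE cells stably carrying a DRE/CYP1A2 promoter–luciferase reporter, 1,200 cells/well, exposed to compound 24 hr at 37 C. Luciferase read by One-Glo luminescence after 30 min at room temperature; increased signal marks AhR activation.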

[2] = molecular target: Peroxisome proliferator-activated receptor alpha (Homo sapiens) (UniProt Q07869); test: qHTS assay for small molecule agonists of the peroxisome proliferator-activated receptor alpha (PPARalpha) signaling pathway (AID 651778); details: PathHunter PPARalpha complementation, chemiluminescence, 6 h; max response: hits give high values; also: % of control where 0% means no effect
Procedure, shortened: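 Chemiluminescence from complemented enzyme reported PPARalpha activation in cells after 6 hr of compound treatment at 37 C. The detection reagent was incubated for 60 min at room temperature, and compounds were scored as agonists.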

[3] = qHTS assay for small molecule agonists of the antioxidant response element (ARE) signaling pathway measured by Nrf2-dependant transcriptional activity - cell viability counter screen (AID 720653; active = well fitted curve in the direction sought with a large enough effect in the repeat runs; an effect the other way counts as inactive or inconclusive; also: % is scaled to controls: 0 for no effect and ±100 for the full control effect); details: ARE-bla HepG2 viability, CellTiter-Glo ATP luminescence, 16 h; max response: hits give low values
Procedure, shortened: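 Cytotoxicity counter screen: intracellular ATP quantified by CellTiter-Glo luminescence in the same ARE-bla HepG2 plates, after 16 h compound exposure and a 2 h beta-lactamase substrate step.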

[4] = qHTS assay for cell viability of HEK293 cells (AID 743288); details: ATP luminescence (CellTiter-Glo), 18 h; max response: hits give low values; also: % is scaled to controls: 0 for no effect and ±100 for the full control effect; nearly all actives have a fitted effect of over 50% in size
Procedure, shortened: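 HEK293, 18 h, 37 C, ATP luminescence. Cells at 2,000/well were allowed at least 5 h to settle before dosing; CellTiter-Glo developed 30 min at RT.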

[5] = qHTS assay for cell viability of the p53RE-bla HCT-116 cell line (AID 743292); also: % is scaled to controls: 0 for no effect and ±100 for the full control effect; nearly all actives have a fitted effect of over 55% in size
Procedure, shortened: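 CellSensor p53RE-bla HCT-116 cells (4,000/well) pre-incubated 5 h at 37 C, then exposed to compounds in DMSO for 16 h at 37 C. Viability read as ATP content by CellTiter-Glo luminescence after 30 min at room temperature.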

[6] = molecular target: Nuclear receptor subfamily 1 group I member 2 (Rattus norvegicus) (UniProt Q9R1A7); test: qHTS assay for small molecule activators of the rat pregnane X receptor (rPXR) signaling pathway (AID 651751; call rule not given here; also: 0% is about no effect); details: rPXR reporter cells, luciferase (One-Glo), 24 h
[7] = qHTS assay for small molecule activators of the human pregnane X receptor (PXR) signaling pathway (AID 720659; call rule not given here; also: 0% is about no effect)

Sequence of Peroxisome proliferator-activated receptor alpha (Homo sapiens) (Q07869 whole entry, looked up): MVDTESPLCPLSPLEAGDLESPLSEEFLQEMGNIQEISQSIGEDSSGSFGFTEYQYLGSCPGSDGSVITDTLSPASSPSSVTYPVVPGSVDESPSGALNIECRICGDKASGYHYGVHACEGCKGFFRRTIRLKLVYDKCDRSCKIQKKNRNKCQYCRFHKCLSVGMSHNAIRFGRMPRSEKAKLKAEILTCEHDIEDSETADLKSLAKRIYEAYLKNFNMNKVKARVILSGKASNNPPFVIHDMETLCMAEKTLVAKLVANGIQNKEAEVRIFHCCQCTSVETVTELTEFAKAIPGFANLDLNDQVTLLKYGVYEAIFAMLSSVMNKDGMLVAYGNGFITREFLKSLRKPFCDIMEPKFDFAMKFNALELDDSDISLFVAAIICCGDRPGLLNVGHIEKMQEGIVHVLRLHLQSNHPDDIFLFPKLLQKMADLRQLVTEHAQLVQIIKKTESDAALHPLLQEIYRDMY
Sequence of Nuclear receptor subfamily 1 group I member 2 (Rattus norvegicus) (Q9R1A7 whole entry, looked up): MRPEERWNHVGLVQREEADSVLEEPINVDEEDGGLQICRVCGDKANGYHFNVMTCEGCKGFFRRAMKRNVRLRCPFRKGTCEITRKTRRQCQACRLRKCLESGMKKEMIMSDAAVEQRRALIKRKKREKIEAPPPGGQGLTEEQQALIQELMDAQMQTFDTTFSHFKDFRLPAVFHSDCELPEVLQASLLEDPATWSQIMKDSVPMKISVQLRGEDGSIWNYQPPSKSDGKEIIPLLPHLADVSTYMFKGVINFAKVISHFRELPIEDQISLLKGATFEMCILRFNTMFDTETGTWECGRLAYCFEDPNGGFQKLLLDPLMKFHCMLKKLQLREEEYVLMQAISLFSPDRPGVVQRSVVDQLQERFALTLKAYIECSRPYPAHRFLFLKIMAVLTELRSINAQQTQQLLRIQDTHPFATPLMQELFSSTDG

N[C@@H](Cc1ccccc1)C(=O)O
inactive: activation [1] -0.444% | max response [2] -0.0138% | max response [3] -5.99% | max response [4] 2.21% | Potency [5] | max response [6] -0.251% | outcome [7]
